Rows were chosen to be rich in hits. Some 15% of all compounds tested hit in one or more screens of this group.
Gal4-VP16 FLuc: inhibits Gal4-VP16 luciferase reporter, ROR gamma counter-screen; Drosophila S2 Gal4-VP16 UAS-luciferase, luminescence, 20 h; Potency, µM (top dose mostly 53.6 µM), for inactives: at the highest dose activity, negative = inhibition, actives largely listed as inhibitors; 3.5% of 310,000 active;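 further: Gal4-VP16 expression switched on by copper sulfate through the metallothionein promoter; nearly all actives have a fitted effect of over 50% in size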
TDP1 cell CPT: DT40-hTDP1 cell growth loss with CPT. 12% of 420,000 active. Potency, µM (series often up to 46.2 µM), for the others: at the highest dose activity change, negative = growth inhibition, hits mostly inhibitors. chicken DT40 Tdp1-/-;hTDP1 cells + 20 nM CPT, ATP luminescence, 48 h; further: nearly all actives have a fitted effect of over 55% in size
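Chicken DT40 Tdp1-/- cells complemented with human TDP1, 400 cells/well, exposed to compounds plus 20 nM camptothecin for at least 48 h at 37 C; viability read as ATP content by CellTiter-Glo luminescence.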
12-LOX inh: ALOX12 (human) lipoxygenase inhibition; P18054; purified 12hLO, xylenol orange hydroperoxide absorbance; Potency, µM (doses to about 108 µM), for inactives: at the top dose activity change, negative = inhibition, usual class: inhibitors; 1.1% of 580,000 active; AID 1671190
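Purified human 12hLO (150 nM final) in 25 mM Hepes, 0.01% Triton X-100, pH 7.0 was preincubated 15 min at room temperature with compound. Then 40 uM arachidonic acid was added, 30 min. Hydroperoxide was read by Fe-XO absorbance ratio 573/405 nm.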
RORgamma inh: blocks mouse ROR gamma transcriptional activity | P51450 | Drosophila S2 Gal4-RORgamma UAS-luciferase reporter, 20 h | Potency, µM (series often up to 53.6 µM), for the others: top-dose activity change, negative = inhibition, hits mostly inhibitors | 5.4% of 310,000 active; further: nearly all actives have a fitted effect of over 60% in size
Target sequence (P51450 whole entry, looked up, the tested form may be a part): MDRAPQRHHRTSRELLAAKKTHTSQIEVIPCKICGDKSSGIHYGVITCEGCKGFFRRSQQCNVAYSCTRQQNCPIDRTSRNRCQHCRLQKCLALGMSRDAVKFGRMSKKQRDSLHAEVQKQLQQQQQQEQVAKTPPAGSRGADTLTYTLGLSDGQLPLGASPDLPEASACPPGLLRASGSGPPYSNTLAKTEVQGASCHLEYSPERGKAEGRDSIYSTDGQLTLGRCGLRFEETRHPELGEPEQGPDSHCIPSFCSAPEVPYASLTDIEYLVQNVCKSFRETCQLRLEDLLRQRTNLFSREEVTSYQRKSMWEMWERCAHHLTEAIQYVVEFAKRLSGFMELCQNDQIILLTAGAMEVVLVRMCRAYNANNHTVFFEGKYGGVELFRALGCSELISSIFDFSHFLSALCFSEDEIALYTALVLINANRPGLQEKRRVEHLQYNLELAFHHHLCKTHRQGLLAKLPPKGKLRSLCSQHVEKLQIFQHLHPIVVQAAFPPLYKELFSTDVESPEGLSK
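Stable Schneider cell line, Gal4 DNA-binding domain fused to ROR gamma, UAS-luciferase. Cmpd 1 hr RT → CuSO4 700 uM final → 20 hr RT → luciferase reagent 10 min → luminescence.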
TDP1 cell noCPT: qHTS for Inhibitors of human tyrosyl-DNA phosphodiesterase 1 (TDP1): qHTS in cells in absence of CPT; DT40 Tdp1-/- hTDP1 cells, no CPT, ATP luminescence, 48 h; Potency, µM (titrated, usually from 46.2 µM), inactives show at the top dose activity change, negative = growth inhibition, hits mostly inhibitors; 15% of 420,000 active; further: nearly all actives have a fitted effect of over 55% in size
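Growth kinetics read by CellTiter-Glo luminescence after ≥48 hr at 37 °C. Cells: DT40 Tdp1-/- stably carrying human TDP1, 400 per well, compound exposure in the absence of CPT (DMSO vehicle).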
ELG1 repair inh: inhibitors of ELG1-dependent DNA repair in HEK293T cells; 2.3% of 330,000 active; AID 504467; HEK293T ELG1-luciferase reporter, luminescence, 16 h; DNA damage induced by 5-fluorouridine; Potency, µM (titrated, usually from 46.1 µM), for inactives: at the top dose activity change, negative = inhibition, hits mostly inhibitors; further: nearly all actives have a fitted effect of over 55% in size
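Quantitative HTS, concentration-response format. 2,000 cells/well co-treated with 5-fluorouridine and compound, 16 hr in 5% CO2 at 37 °C; ONE-Glo luminescence read after 30 min.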
The depositor's hits bear a star; ? = inconclusive; . = no result given; [ ] = dose if it differs, or a comment. The call rests on the fitted dose curve; in most records, active means well fitted curve in the direction sought with a large enough effect; inconclusive means small, poorly fitted or top-dose-only effect, or another doubt; inactive means no such curve, though single readings can be large; an effect the other way counts as inactive or inconclusive. On the % scale 0 is the no-effect control and ±100 the full control effect; potency means the concentration at half of the fitted maximal effect.

SMILES	Gal4-VP16 FLuc	TDP1 cell CPT	12-LOX inh	RORgamma inh	TDP1 cell noCPT	ELG1 repair inh
O=C(NCCc1ccc(Cl)cc1)c1ccc(Cn2c(=O)[nH]c3ccccc3c2=O)cc1	.	6.5µM*	-21%	.	3.7µM*	.
CC(C)(C)c1ccccc1NC(=O)c1ccccc1F	.	.	-3%	.	.	.
CCCNC(=O)C1COC2(CCN(C(=O)C3CCC3)CC2)N1C(=O)c1ccc(OC)cc1 (configuration not stated)	.	.	39%	.	.	.
Cc1ccn(Cc2n[nH]c(=S)n2Cc2ccccc2)n1	-10%	6%	-101%	-40%	-12%	-4%
CC1CC(C)CN(C(=O)CSc2nc(Cc3cccs3)nc3ccccc23)C1 (configuration not stated)	-8%	?	-4%	30%	21µM*	?
CNc1nc2c(c(C(=O)N3CCCC3)n1)CN(C(=O)Cn1nccc1C)CC2	.	.	-21%	.	.	.
Nc1nonc1-c1nc2ccccc2n1CC(=O)N/N=C\c1ccc(-c2ccc(Cl)cc2)o1	0%	7.3µM*	-26%	-33%	3.7µM*	16%
Cc1ccc(Cn2c(-c3cccc(Cl)c3)nc(C)c(CCO)c2=O)cc1	.	.	12%	.	.	.
CCOC(=O)/C=C/C(=O)OCC(=O)N1CCN(C(=O)c2ccco2)CC1	?	7.3µM*	?	11µM*	15µM*	-6%
COc1cccc(NCc2cc(=O)n3[nH]c(-c4ccc(C)cc4)nc3n2)c1	.	.	40µM*	.	.	.
CCO[C@@H]1c2c(ccc3ccc(=O)oc23)OC(C)(C)[C@@H]1O	.	-1%	-2%	.	-7%	0%
CCn1cc(C2=NC(C)CO2)c2ccccc21 (configuration not stated)	-28%	?	9%	10µM*	-27%	?
COc1ccc(NC(=O)c2cc(-c3ccc(F)cc3OC(C)C)n[nH]2)cn1	.	?	-25%	.	23µM*	.
O=C(N/N=C/c1ccc(Br)o1)c1cc([N+](=O)[O-])cc([N+](=O)[O-])c1	4.5µM*	?	2%	1.6µM*	?	0%
O=C(ONC(=O)C1C2C=CC(C2)C1C(=O)NOC(=O)c1ccccc1)c1ccccc1 (configuration not stated)	.	3.3µM*	0%	.	2.9µM*	.
Cc1ccccc1S(=O)(=O)N1CCn2c(n[nH]c2=O)C1	.	.	27%	.	.	.
O=C(C1CCCCC1)N1C[C@H](O)[C@@H](n2cc(-c3ccc(F)cc3)nn2)C[C@@H]1c1ccccc1	.	?	7%	.	?	.
Cc1ccc(CNC(=O)CCc2ncc(-c3ccc(F)cc3)o2)cc1	.	.	6%	.	.	.
CCOC(=O)C1=C(c2ccccc2)c2ccccc2N(S(=O)(=O)C(F)(F)F)C1C(=O)OCC (configuration not stated)	.	?	-20%	.	?	16µM*
O=C(/C=C/c1ccccc1Cl)c1ccc(O)cc1	?	16µM*	?	10µM*	15µM*	?
COc1ccc(OC)c(-c2noc(CSc3nnc(-c4ccccc4)n3-c3ccccc3)n2)c1	.	15µM*	-13%	.	5.2µM*	.
Cc1c(C(=O)N(C)C2CCCCC2)sc2ncnc(N3CCN(c4ccccc4)CC3)c12	?	13µM*	-7%	?	15µM*	-19%
COC(=O)c1ccc(NC(=O)COc2ccc3c(C)cc(=O)oc3c2)cc1	.	.	32%	.	.	.
Clc1ccc(CSc2ccc(-c3cccs3)nn2)cc1	.	0%	-15%	.	-1%	.
Cc1oc(C(=O)O)cc1COc1cccc2ccccc12	1%	1%	0%	0%	2%	-3%
SMILES	Gal4-VP16 FLuc	TDP1 cell CPT	12-LOX inh	RORgamma inh	TDP1 cell noCPT	ELG1 repair inh
Cc1ccc2c(c1)C(=O)C(=O)N2Cc1ccc(F)cc1	.	0.73µM*	?	.	0.92µM*	?
Cc1cc(C)nc(SC2CC(=O)N(c3ccc(Cl)cc3)C2=O)n1 (configuration not stated)	-86%	?	-1%	14µM*	21µM*	7%
O=C(Nc1cccc(Cl)c1)c1cc(-c2ccc3c(c2)OCO3)on1	.	-29%	-9%	.	?	.
COc1ccc(C)c2sc(N3CCN(C(=O)c4ccco4)CC3)nc12	.	18µM*	-29%	.	18µM*	.
O=C(/C=C/c1ccccc1[N+](=O)[O-])N1CCOCC1	-1%	4%	-11%	3%	-5%	-4%
O=c1[nH]c(=O)n(Cc2ccc(Oc3ccccc3)cc2)cc1Br	-27%	.	-6%	?	.	-5%
S=C(NC1CCSc2ccccc21)NC1CC2CCC1C2 (configuration not stated)	.	.	-20%	.	.	.
O=C(NN=Cc1cccc2ccccc12)C(=O)NN=Cc1cccc2ccccc12	.	?	-11%	.	15µM*	.
COC(=O)CSc1cc(C(C)(C)C)c(O)c(C(C)(C)C)c1	.	.	-71%	.	.	.
CCN(C(=O)CN1C(=O)S/C(=C\c2ccccc2OC)C1=O)C1CCS(=O)(=O)C1 (configuration not stated)	-5%	-4%	-25%	-20%	8%	5%
COc1ccc(N=C2C(=Nc3ccc(OC)cc3)N(c3ccc(OC)cc3)C(=S)N2C)cc1	2%	?	.	5%	?	-5%
CN(C)c1ccc(C(=O)N2CCC3(CC2)NC(=O)N(c2ccccc2)N3)cc1	.	.	2.8µM*	.	.	.
CC1=C(C(=O)Nc2ccc(Cl)cc2)C(c2ccccc2)n2ncc(C(=O)Nc3ccccc3)c2N1 (configuration not stated)	.	21µM*	-22%	.	15µM*	.
O=C(/C=C/c1ccco1)NCCc1ccccc1	-4%	5%	-16%	-7%	-27%	?
COc1cccc2cc(-c3ccc(OCC(=O)NCCN4CCOCC4)cc3)c(=O)oc12	.	.	-6%	.	.	.
COc1ccc(Cc2nnc(NC(=O)c3cc(OC)c(OC)c(OC)c3)s2)cc1	3%	?	8%	-23%	?	-10%
O=C(C1CC1)N1CCCC2(Cc3ccccc3NC2=O)C1 (configuration not stated)	.	.	50%[176 µM]	.	.	.
COc1ccc(OC)c(CN2CCN(C(=O)c3ccc(S(=O)(=O)N4CCCCCC4)cc3)CC2)c1	.	?	-14%	.	21µM*	.
CSc1ccc(/C=C(/C#N)C(=O)NC2CCCC2)cc1	.	.	8%	.	.	.
CCc1nc(NCC(C)O)c(C#N)c2c1CCCC2 (configuration not stated)	.	.	-25%	.	.	.
COc1ccc(Cn2c(-c3ccc(Br)cc3)c[n+]3ccccc23)cc1	-12%	1.8µM*	-18%	39%	2.1µM*	?

Compound activity deposited in PubChem by National Center for Advancing Translational Sciences (NCATS).
